Sfp PPTase inh: blocks B. subtilis Sfp PPTase activity; AID 1490; Potency, µM, most hits filed as inhibitors; Q9F4F7; Biochemical Sfp PPTase activity, qHTS; 3.5% of 310,000 active;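 also: the enzyme is Sfp with the accession as filed and its product quenches rhodamine fluorescence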
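With Hepes-Na pH 7.6 buffer containing 10 mM MgCl2, Sfp (15 nM) modified BHQ-2-YbbR (12.5 uM) using rhodamine-CoA (5 uM). Two reads 30 minutes apart at 525/598 nm yielded each well's rate.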
VDR inhibitor: vitamin D3 receptor (human) inhibition. P11473. VDR-SRC2-3 peptide fluorescence polarization, 2 h. Potency, µM, actives largely listed as inhibitors. 0.93% of 400,000 active
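Signal is fluorescence polarization, reporting how far test compounds block the interaction of VDR with the SRC2-3 coregulator peptide after a 2 h room-temperature incubation.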
ALOX12 inh: ALOX12 (human) lipoxygenase inhibition; P18054; purified 12hLO, xylenol orange hydroperoxide absorbance; Potency, µM (series often up to 108 µM), actives largely listed as inhibitors; 1.1% of 580,000 active
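Purified human 12hLO (150 nM final) in 25 mM Hepes, 0.01% Triton X-100, pH 7.0 was preincubated 15 min at room temperature with compound. Then 40 uM arachidonic acid was added, 30 min. Hydroperoxide was read by Fe-XO absorbance ratio 573/405 nm.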
PLK1 PBD inh: blocks phosphopeptide binding to human PLK1 polo-box domain; 2.8% of 360,000 active; Plk1 PBD binding of FITC phosphopeptide, fluorescence polarization; P53350; Potency, µM, most hits filed as inhibitors; also: series mostly up to about 57 µM; nearly all actives have a fitted effect of over 65% in size
Target sequence (P53350 whole entry, looked up, the tested form may be a part): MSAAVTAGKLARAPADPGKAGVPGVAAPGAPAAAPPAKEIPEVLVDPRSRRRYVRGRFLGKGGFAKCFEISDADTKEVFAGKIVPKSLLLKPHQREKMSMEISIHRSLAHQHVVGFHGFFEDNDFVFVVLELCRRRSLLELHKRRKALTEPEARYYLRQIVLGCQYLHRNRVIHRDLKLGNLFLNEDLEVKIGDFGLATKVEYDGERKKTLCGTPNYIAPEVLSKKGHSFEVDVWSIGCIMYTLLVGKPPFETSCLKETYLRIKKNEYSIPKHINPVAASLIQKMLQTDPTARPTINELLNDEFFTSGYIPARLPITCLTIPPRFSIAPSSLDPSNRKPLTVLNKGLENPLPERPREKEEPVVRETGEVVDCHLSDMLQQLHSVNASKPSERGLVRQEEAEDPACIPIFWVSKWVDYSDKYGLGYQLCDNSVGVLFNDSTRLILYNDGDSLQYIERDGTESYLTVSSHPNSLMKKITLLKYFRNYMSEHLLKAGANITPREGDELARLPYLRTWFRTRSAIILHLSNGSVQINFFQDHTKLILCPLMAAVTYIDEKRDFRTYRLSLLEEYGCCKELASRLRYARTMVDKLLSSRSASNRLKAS
Of the large screens only hits and unclear results are named; the others gave an inactive call. Shown are actives, neighbours in structure and some others; about 4.2% of the full set was active somewhere. Calls follow the shape of the dose curve; as a rule, active = well fitted curve in the direction sought with a large enough effect; inconclusive = small, poorly fitted or top-dose-only effect, or another doubt; inactive = no such curve, though single readings can be large; an effect the other way counts as inactive or inconclusive.

C/C(=N\NC(=O)C(O)c1ccccc1)c1ccc(Cl)s1 (stereo not given)	none
CSCc1cc(N2CCCC2)nc(-c2ccccc2)n1	none
CC(=O)Nc1ccc(S(=O)(=O)NNC(=O)c2cccc(Cl)c2)cc1	PLK1 PBD inh 24µM
CCC(C)(C)n1nnnc1C(c1cc2cc(C)cc(C)c2[nH]c1=O)N1CCN(Cc2ccc3c(c2)OCO3)CC1 (stereo not given)	Sfp PPTase inh 63.1µM
COc1cc(C(=O)NNC(=S)NC(=O)c2ccc3c(c2)OCO3)cc(OC)c1OC	ALOX12 inh inconclusive
CCn1cnc2c1c(=O)n(CC(=O)c1cc(C)n(C(C)COC)c1C)c(=O)n2Cc1ccccc1 (stereo not given)	none (no result: Sfp PPTase inh, VDR inhibitor, PLK1 PBD inh)
Cc1noc(NS(=O)(=O)c2ccc(NC(=O)C(C)C)cc2)c1C	none
COc1ccccc1NC(=O)c1c(N=Cc2c(O)ccc3ccccc23)cnn1C	Sfp PPTase inh inconclusive
CC(=O)c1c(OC(=O)c2ccccc2Br)ccc2c(C)cc(=O)oc12	none
Cc1ccccc1OCC(=O)NCCNC(=O)c1ccccn1	none
COCCCNC(=O)c1ccccc1C(F)(F)F	VDR inhibitor inconclusive, PLK1 PBD inh 15µM
Cc1ccc(/C=N/n2c(-c3ccco3)n[nH]c2=S)cc1	ALOX12 inh inconclusive, PLK1 PBD inh inconclusive
CC1CCC(NC(=O)CN(C)S(=O)(=O)c2ccc3c(c2)CCC(=O)N3)CC1 (stereo not given)	none
CCCOc1ccc(C2=CSC3=NCCN23)cc1[N+](=O)[O-]	VDR inhibitor inconclusive, PLK1 PBD inh 30µM
COc1ccc(CNC(=O)C[C@@H]2CCNC[C@@H]2Cc2cc(C(C)(C)C)on2)cc1	none (no result: Sfp PPTase inh, VDR inhibitor, PLK1 PBD inh)
CN(C)Cc1ccccc1-c1nccc(N(C)Cc2ccco2)n1	none (no result: PLK1 PBD inh)
O=C(CS(=O)c1ccc(C(F)(F)F)cc1[N+](=O)[O-])Oc1ccc(Cl)cc1 (stereo not given)	VDR inhibitor 50.1µM, PLK1 PBD inh 13.4µM
COc1ccc2nc(/C=N/NC(=O)[C@@H]3CCCN3C(=O)OC(C)(C)C)ccc2c1	Sfp PPTase inh 89µM
Fc1ccc(C2=CSC3=NCCN23)cc1	none
O=C(CNCC1CCCO1)N1CCCCCC1 (stereo not given)	Sfp PPTase inh inconclusive
O=C(c1ccccc1F)N1CCN(C(=O)c2nnn3c2COC(c2ccc(Cl)cc2)C3)CC1 (stereo not given)	none (no result: Sfp PPTase inh, VDR inhibitor, PLK1 PBD inh)
COc1cccc(-c2cnc3c(NC=O)cc(-c4ccc(OC)cc4OC)cn23)c1	none (no result: Sfp PPTase inh, VDR inhibitor)
Cc1cccc(N2CCN(C(=O)c3ccc4c(c3)NC(=O)C(CSCc3cccc(F)c3)N4)CC2C)c1 (stereo not given)	Sfp PPTase inh 56.2µM, VDR inhibitor inconclusive, ALOX12 inh 22.4µM, PLK1 PBD inh inconclusive
CNC(=O)CNC(=O)Cc1n[nH]c(=O)c2ccccc12	none (no result: Sfp PPTase inh, VDR inhibitor, PLK1 PBD inh)
CC(C)C(=O)OCc1cn(-c2ccc(Cl)c(Cl)c2)nn1	PLK1 PBD inh 21µM
COC(=O)C1=C(O)/C(=C\c2ccc(CNS(=O)(=O)c3ccc(Cl)cc3)o2)N=C1C	Sfp PPTase inh 35µM, ALOX12 inh 50µM
N=c1oc2ccc3ccccc3c2cc1C(N)=S	Sfp PPTase inh inconclusive, PLK1 PBD inh 23.8µM
Cc1ccc(C(=O)c2cc(O)c(O)c([N+](=O)[O-])c2)cc1	ALOX12 inh 0.054µM (no result: Sfp PPTase inh, VDR inhibitor, PLK1 PBD inh)
CC(C1CC2CCC1C2)n1c(-c2ccco2)n[nH]c1=S (stereo not given)	Sfp PPTase inh inconclusive, VDR inhibitor 79µM, ALOX12 inh inconclusive, PLK1 PBD inh 30µM
COc1ccc2ccccc2c1C1CC(=O)N2CN(C3CCCCC3)CSC2=C1C#N (stereo not given)	Sfp PPTase inh 13µM, VDR inhibitor 89µM, ALOX12 inh 18µM, PLK1 PBD inh 13µM
Oc1c(Br)cc(Br)cc1C=NCc1ccccc1	ALOX12 inh inconclusive, PLK1 PBD inh inconclusive
O=C(NCC1CCOCC1)NC1CCCC1	none (no result: Sfp PPTase inh, VDR inhibitor, PLK1 PBD inh)
O=C1C=CC(=O)N1Cc1ccccc1	Sfp PPTase inh 18µM, VDR inhibitor 16µM, PLK1 PBD inh 4.7µM
CCC(C)Sc1nc2c(c(=O)[nH]c(=O)n2C)n1CC(O)COc1ccccc1C (stereo not given)	Sfp PPTase inh 40µM, ALOX12 inh inconclusive, PLK1 PBD inh 11µM
Oc1ccc(/C=N/n2c(-c3ccccc3)n[nH]c2=S)cc1Br	ALOX12 inh 32µM
Cc1ccccc1-c1nc(CS(=O)CC(=O)NC2CCCC2)c(C)o1 (stereo not given)	none
CCCOC(=S)NC(=O)c1sc2ccccc2c1Cl	Sfp PPTase inh 28µM, PLK1 PBD inh inconclusive
c1ccc(Cc2nn3c(-c4ccncc4)nnc3s2)cc1	Sfp PPTase inh inconclusive, VDR inhibitor inconclusive, ALOX12 inh inconclusive, PLK1 PBD inh 23.8µM
CCCN1C(=O)C(=O)c2cc(C)ccc21	none (no result: Sfp PPTase inh)
O=C(O)C/C(=C\c1cccc(NC(=O)c2ccccc2Cl)c1)c1nc2ccccc2s1	PLK1 PBD inh 26.7µM
C/C(=N\NC(=S)Nc1ccc(F)cc1)c1ccc2c(c1)OCCO2	ALOX12 inh 35µM
COC(=O)N(C)Cc1cccc(C(F)(F)F)c1	none (no result: Sfp PPTase inh, VDR inhibitor, PLK1 PBD inh)
CCOc1ccc(CN2CCNC(=O)C2CC(=O)NCCc2nc(C)c3c(n2)CCC3)cc1 (stereo not given)	none
CCOC(=O)c1nn(-c2ccc(F)cc2)c(=O)c(C#N)c1C	none
CO/N=C(\Cn1ncc(N2CCCC2)c(Br)c1=O)c1ccc(Cl)cc1	Sfp PPTase inh 89µM
COc1ccc(C2CC(=O)C(C(c3ccc(O)cc3)C3C(=O)CC(c4ccc(OC)cc4)CC3=O)C(=O)C2)cc1 (stereo not given)	Sfp PPTase inh 35µM (no result: VDR inhibitor, ALOX12 inh, PLK1 PBD inh)
CCOc1ccc(NC(=S)N(CCc2c(C)[nH]c3ccc(C)cc23)Cc2ccncc2)cc1	none
CC(=O)Nc1ccc(S(=O)(=O)N(C)CC(=O)Nc2nc3ccccc3[nH]2)cc1	none (no result: Sfp PPTase inh)
COC(=O)c1ccccc1CSc1nsc(C)c1C#N	Sfp PPTase inh 50µM, PLK1 PBD inh 13µM (no result: ALOX12 inh)
N#C/C(=C\c1cc(Br)c(Br)o1)c1nc2ccccc2[nH]1	ALOX12 inh 11µM (no result: Sfp PPTase inh, VDR inhibitor, PLK1 PBD inh)
CC(=O)c1c(C)[nH]c(C(=O)/C(C#N)=C/c2cccc(C)c2)c1C	ALOX12 inh inconclusive, PLK1 PBD inh 5.97µM
O=C(O)CCCn1cc(NC(=O)c2ccc(Br)o2)cn1	PLK1 PBD inh inconclusive
CC1Cc2cc(/C(O)=C3/C(=O)C(=O)N(Cc4ccco4)C3c3cccs3)ccc2O1 (stereo not given)	Sfp PPTase inh 28µM, ALOX12 inh inconclusive
CC(=O)c1ccc(NS(=O)(=O)c2ccccc2)cc1	none
Cc1ccccc1NC(=O)CN1C(=O)COc2ccc(Cl)cc21	PLK1 PBD inh 23.8µM
c1ccc(CN2CC[C@@H]3COCCN(Cc4cccnc4)[C@@H]3C2)cc1	none (no result: Sfp PPTase inh, VDR inhibitor, PLK1 PBD inh)
Cc1ccc2cc(CCNC(=O)C3CCCCC3)c(=O)[nH]c2c1C	none
C=CCn1c2ccccc2c2n[nH]c(=S)nc21	Sfp PPTase inh 40µM, VDR inhibitor inconclusive
Cn1c(-n2cccc2)c(-c2c(-c3cccc4ccccc34)[nH]c3c2c(=O)[nH]c(=O)n3C)c(=O)[nH]c1=O	ALOX12 inh 17.8µM (no result: Sfp PPTase inh, VDR inhibitor, PLK1 PBD inh)
CC(C)(C)[C@H]1CCC(=O)N([C@H](CSc2ccccc2)Cc2ccccc2)CC1	none
C=CCSc1nc2c(c(=O)[nH]c(=O)n2C)n1Cc1ccc(C)cc1	PLK1 PBD inh 21µM
Nc1c(C(=O)NC2CCCC2)c2nc3ccccc3nc2n1N	Sfp PPTase inh 31.6µM
CCOC(=O)COc1ccc2ccccc2c1/C=C/[N+](=O)[O-]	Sfp PPTase inh 20µM, VDR inhibitor 25.1µM, PLK1 PBD inh 5.97µM
COc1cc(OC)cc(C(=O)Nc2ccc3oc(-c4ccc(Cl)cc4)nc3c2)c1	none (no result: Sfp PPTase inh, PLK1 PBD inh)
CCCn1c(SCC(=O)c2c(N)n(C3CC3)c(=O)[nH]c2=O)nc2cc(S(N)(=O)=O)ccc21	none (no result: Sfp PPTase inh)
O=c1c2c(nc3cc(-c4cccc(F)c4)[nH]n13)CCC2	PLK1 PBD inh 24µM

Assay outcomes deposited in PubChem by National Center for Advancing Translational Sciences (NCATS).
